Compound activity deposited in PubChem by National Center for Advancing Translational Sciences (NCATS).
USP2a inh = blocks human ubiquitin-specific protease USP2a; USP2 core, Ub-CHOP2 coupled fluorogenic reporter, 485/531; Potency, µM (top dose mostly 38.3 µM), for inactives: at the highest dose activity change, negative = inhibition, usual class: inhibitors; actives 0.01% (n = 330,000); AID 463254;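 also: potency is read from the fitted curve at half-maximal effect; plate controls were DMSO wells for no effect and full inhibition by NEM control for full effect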
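Deubiquitinase activity read as fluorescence (485/531 nm) after Ub-CHOP2 cleavage activates the enterokinase reporter on its substrate; USP2 core 10nM, Ub-CHOP2 and substrate 25nM each, 30min compound preincubation then 60min RT; data normalized to NEM, curves fitted.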
Eya2 phos inh = blocks the phosphatase activity of human Eya2; O00167; recombinant Eya2, OMFP fluorescence dephosphorylation (OMFP is methylfluorescein phosphate); Potency, µM (top dose mostly 76.9 µM), for inactives: top-dose activity, negative = inhibition, usual class: inhibitors; actives 0.006% (n = 330,000); also: potency is read from the fitted curve at half-maximal effect
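Eya2 protein (added as 0.2 uM solution) was preincubated with compound for 10 min at ambient temperature in 50 mM HEPES pH 7.5, 50 mM NaCl, 5 uM MgCl2, 0.05% BSA, 1 mM DTT. OMFP (added at 50 uM) then reacted 10 min; fluorescence read at 485/525 nm.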
Coupling enz = counter-screen for Giardia aldolase inhibitors: coupling enzyme system; activity change, negative = inhibition, % at 58.2 µM, hits read low; actives 0.67% (n = 290,000); coupling enzyme system counterscreen, AmpLite Red fluorescence; in the data active = activity change below about -30%
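Activity here indicates interference with the coupling reaction, not aldolase inhibition. Compounds at 57.5 uM final met coupling enzymes for 10 min at RT; substrate and AmpLite Red detection followed, with a 525/598 nm fluorescence read after 20 min.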
GALK inh = galactokinase (human) inhibition | P51570 | Purified GALK, Kinase-Glo residual ATP luminescence | Potency, µM (series often up to 57.5 µM), without a hit: at the top dose activity change, negative = inhibition, most hits filed as inhibitors | actives 0.007% (n = 270,000) | AID 1868; also: potency is read from the fitted curve at half-maximal effect
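ATP-depletion format; final 35 uM ATP, 100 uM D-galactose, 5 nM enzyme; pH 8.0 HEPES/Mg2+ buffer; 60 min RT; luminescence read 10 min after detection reagent.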
PI4K2A block = inhibitors of human PI4K2A | Q9BTU6 | purified PI4K2A, ADP-Glo luminescence, 1 h; hits give low values | activity change, negative = inhibition, % at 76.9 µM | actives 0.13% (n = 420,000) | AID 1346378; in the data active = activity change below about -50%; inconclusive = mostly about -30% to -49%;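 also: -100% = wells without enzyme as full effect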
Target sequence (Q9BTU6 whole entry, looked up): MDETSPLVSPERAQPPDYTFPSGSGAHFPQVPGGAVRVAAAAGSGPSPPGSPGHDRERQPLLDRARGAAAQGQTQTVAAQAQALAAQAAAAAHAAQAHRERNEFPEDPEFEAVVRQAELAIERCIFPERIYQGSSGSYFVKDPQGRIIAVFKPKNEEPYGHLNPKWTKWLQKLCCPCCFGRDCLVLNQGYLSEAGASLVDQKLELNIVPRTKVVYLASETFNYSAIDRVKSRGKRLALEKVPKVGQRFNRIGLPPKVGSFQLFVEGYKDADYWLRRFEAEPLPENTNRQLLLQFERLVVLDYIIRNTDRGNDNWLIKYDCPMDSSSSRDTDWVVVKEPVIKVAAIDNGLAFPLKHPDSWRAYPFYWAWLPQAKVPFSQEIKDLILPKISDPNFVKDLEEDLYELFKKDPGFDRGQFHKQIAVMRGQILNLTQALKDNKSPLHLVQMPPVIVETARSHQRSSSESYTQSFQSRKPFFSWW
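In this quantitative HTS, ADP production by PI4K2A was quantified luminescently after 1 h at ambient temperature; 100 microM adenosine served as plate-quality control.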
USP1-UAF1 inh = USP1/UAF1 (human) deubiquitinase inhibition; O94782; recombinant USP1/UAF1, Ub-Rhodamine cleavage fluorescence; Potency, µM (highest dose often 57.1 µM), for inactives: at the highest dose activity change, negative = inhibition, hits mostly inhibitors; actives 0.23% (n = 390,000); AID 743255; also: potency is read from the fitted curve at half-maximal effect; nearly all actives have a fitted effect of over 60% in size
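USP1/UAF1 complex (1 nM) preincubated 15 min at room temperature with compound, then Ub-Rho substrate (150 nM final) added. Kinetic fluorescence at 480/540 nm over 6 reads at 60 s intervals; 50 mM HEPES pH 7.8, 0.5 mM EDTA, 0.1 mg/ml BSA, 1 mM TCEP, 0.01% Tween-20.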
* = called active by the depositor; ? = inconclusive; / = no result given. Only some compounds are listed: those with a hit (about 0.71% of all), similar ones and a draw of the others. Unless noted, calls follow the shape of the dose curve; as a rule, active = well fitted curve in the direction sought with a large enough effect; inconclusive = small, poorly fitted or top-dose-only effect, or another doubt; inactive = no such curve, though single readings can be large; an effect the other way counts as inactive or inconclusive. Unless noted, % is scaled to controls: 0 for no effect and ±100 for the full control effect.

SMILES	USP2a inh	Eya2 phos inh	Coupling enz	GALK inh	PI4K2A block	USP1-UAF1 inh
CC(C)(C)CNc1nc(C#N)nc(Nc2ccccc2)n1	/	/	2.1	/	/	/
CN(C1=C(NC(=O)c2ccccc2)C(=O)c2ccccc2C1=O)C1CCS(=O)(=O)C1 (centres undefined)	0.6%	-14.3%	-61.7*	-0.3%	-16.3	10µM*
Cc1ccc(NS(=O)(=O)c2ccccc2)c2c1CC(C)(C)O2	3.1%	-3.3%	-46.1*	2.5%	0.9	-14.9%
CN(C(=S)Nc1ccc(SC(F)F)cc1)c1ccc(O)cc1	-3.4%	0.2%	-33.6*	0.3%	?	-18.8%
CCN(CC(=O)NCc1ccc(F)cc1)C(=O)/C=C/c1cccs1	-1.0%	0.7%	1.4	0.1%	-4.4	8.1%
O=C(O)c1ccccc1C(=O)Nc1n[nH]c(=S)s1	-1.2%	4.5%	-70.4*	-0.1%	1.4	-13.5%
CN1C[C@H]2c3ccccc3Oc3ccc(Cl)cc3[C@@H]2C1	/	/	/	/	-4.0	/
CC1=CC(C)(C)Nc2ccc(OC(=O)CN3C(=O)CCC3=O)cc21	2.6%	0.6%	-31.8*	-2.2%	4.3	3.2%
COc1cccc(N/N=C/c2cccc(Br)c2O)c1	2.8%	8.7%	3.0	3.1%	6.4	-4.7%
COc1cccc2c1C(=O)c1c(O)c3c(c(O)c1C2=O)C[C@](O)(C(=O)CO)C[C@H]3O[C@@H]1C[C@H](N)[C@H](O)[C@H](C)O1	/	/	-2.4	/	/	/
O=C1C=C(NCCO)C(=O)c2cnccc21	/	/	-17.1	/	/	/
CCC(C)NC(=O)CN1C(=O)c2cccc3cccc1c23 (centres undefined)	0.2%	6.3%	0.7	-0.4%	-0.1	-18.3%
Nc1cccc2c(O)cc(S(=O)(=O)O)cc12	/	/	/	/	?	25.1µM*
OCCCCNc1cccc2ccccc12	-1.3%	-0.1%	-40.6*	-2.9%	-0.7	?
CC1(C)CC(=O)C2=C(C1)N(c1cccc(O)c1)C1=C(C2)C(=O)CC(C)(C)C1	4.6%	-6.3%	-36.1*	1.9%	-3.7	-16.9%
COc1ccccc1/C=N/NC(=O)c1c(-c2ccccc2)noc1C	-0.3%	-7.6%	-33.8*	-0.2%	-1.6	-25.4%
C=C1C(=C/C=C2\CCC[C@]3(C)[C@@H]([C@H](C)/C=C/[C@@H](O)C4CC4)CC[C@@H]23)C[C@@H](O)C[C@@H]1O	/	/	/	/	-1.5	/
C=CCS(=O)(=O)c1cccc2cccnc12	6.6%	-7.6%	-34.1*	-0.2%	0.5	-4.2%
CCC(CN(C)C)Oc1cc(NCc2ccccc2)c2ncn(C(C)C)c2c1 (centres undefined)	2.2%	-4.1%	/	/	?	28.2µM*
COc1ccc(COC(=O)N/N=C2/C[C@@H](O)[C@@H](O)[C@@H]3[C@@H]4C(=O)N(c5cccc(Oc6ccccc6)c5)C(=O)[C@H]4CC[C@@H]23)cc1	/	/	2.5	/	/	/
C#CCOCCOCCOCCNc1nc(N2CCN(C(=O)C(Cc3cc4ccccc4[nH]3)n3cc(C(N)C(C)CC)nn3)CC2)nc(N2CCN(C(=O)C(Cc3cc4ccccc4[nH]3)n3cc(C(N)C(C)CC)nn3)CC2)n1 (centres undefined)	-8.7%	11.2%	-16.3	2.0%	-6.3	?
